Data taken from PubChem BioAssay AID1259418 (Broad Institute, 2018).
Hit rate of the full screen: of about 3,400 compounds, about 840 (25%) were called active. Roughly 11% stayed inconclusive and do not appear here. A selection follows. Entries with a potency or affinity are not part of this list. Unmarked numbers belong to inactive results.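 How the source made its calls: active means fitted half-maximal concentration of signal decrease at or below twice the sample's top tested concentration; inconclusive means flat curve between -70 and -30 percent, or poor fit; inactive means flat within 30 percent, signal rise, or potency above limit.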

Assay: inhibitors of Toxoplasma growth in IFN-γ-primed HeLa – cell-based, ME49Luc, luciferase, 72 h, dose response (AID 1259418)
Settings: T. gondii ME49Luc in IFN-y HeLa, hits give low values, -100% = high-dose IFN-γ control wells; at 19.5 µM unless noted
In the case of `O=C(Cc1cccc(F)c1)Nc1ccc(-c2nc(-c3ccccc3)co2)cc1`, the max activity is reported as 16.9% [at 2.6 µM]. Work on `Cc1ccc(-c2nc(Cn3nnc(-c4nc(-c5ccc(F)cc5)no4)c3C)c(C)o2)cc1` yielded a max activity of 22%. For `CCCC(=O)Nc1ccc(-c2nc(-c3cc(C)ccc3C)co2)cc1`, the max activity was -11.6% [at 1.35 µM]. Compound `COCC12CCCOC1CCN(S(=O)(=O)c1cn(C)cn1)C2` (stereo not drawn) has a max activity of 18.3%. With `COC[C@@H]1CCC[C@]12CN(S(=O)(=O)c1cccs1)CCO2` the max activity was -9.83% [at 0.6 µM]. `CCSc1ccc(-c2sc(-c3ccc(F)cc3)nc2C)nn1` gave a max activity of 31.6%. In the case of `Cc1ccc2[nH]c(C(=O)NCc3ccccn3)c(NC(=O)c3ccc(Cl)cc3)c2c1`, the max activity is reported as 27.1% [at 0.35 µM]. In the case of `Cc1ccc2[nH]c(C(=O)NCc3cccnc3)c(NC(=O)c3ccc(Cl)cc3)c2c1`, the max activity is reported as -12% [at 10 µM]. `O=C(Nc1c(C(=O)NCc2ccccn2)[nH]c2ccccc12)c1ccc(Cl)cc1` showed a max activity of 9.23% [at 1.35 µM]. For `Cc1cccc(C(=O)Nc2c(C(=O)NCc3ccccn3)[nH]c3ccc(C)cc23)c1`, the max activity was 14.8% [at 10 µM]. Compound `Cc1ccc(C(=O)Nc2c(C(=O)NCc3cccnc3)[nH]c3ccc(C)cc23)cc1` has a max activity of 54.9% [at 2.6 µM]. Compound `Cc1ccc(C(=O)Nc2c(C(=O)NCc3ccccn3)[nH]c3ccccc23)cc1` has a max activity of -2.99% [at 0.35 µM]. Work on `Cc1cccc(C(=O)Nc2c(C(=O)NCc3cccnc3)[nH]c3ccc(C)cc23)c1` yielded a max activity of 28.1% [at 5 µM]. Compound `Cc1ccc2[nH]c(C(=O)N3CCN(c4ccccn4)CC3)c(NC(=O)c3ccc(F)cc3)c2c1` has a max activity of -13.6%. `Cc1ccc2c(c1C)-n1cccc1C1(CCN(C(=O)Cc3cccs3)CC1)N2` gave a max activity of 6.55% [at 0.16 µM]. Compound `COc1ccc(-c2nc(Nc3cccc(Cl)c3C)c3ccccc3n2)cc1` has a max activity of 25.3%. In the case of `Cc1ccc(-c2coc(-c3ccc(NC(=O)Nc4cccc(Br)c4)cc3)n2)cc1`, the max activity is reported as 22.7% [at 0.16 µM]. Work on `Cc1ccccc1-c1noc(-c2nnn(Cc3nc(-c4cccc(Cl)c4)oc3C)c2C)n1` yielded a max activity of -11.4% [at 0.16 µM]. In the case of `Cc1noc(C)c1C1CCCN1Cc1cn(C(C)C)c2ccccc12` (stereo not drawn), the max activity is reported as 17.5% [at 10 µM]. `Cc1cc(C2CCCN2Cc2cn(C(C)C)c3ccccc23)on1` (stereo not drawn) showed a max activity of 5.01%. `Clc1ccc(CSc2nc(NC3CCCCC3)c3ccccc3n2)cc1` gave a max activity of 26.1% [at 2.6 µM]. `CC(C)c1ccc(S(=O)(=O)N2CCC3(CC2)NCCN=C3NC2CCCCCC2)cc1` gave a max activity of 17.1% [at 0.16 µM]. With `CC(C)c1ccc(S(=O)(=O)N2CCC3(CC2)NCCN=C3NC2CCCCC2)cc1` the max activity was 20% [at 0.16 µM]. For `CC(C)c1ccc(S(=O)(=O)N2CCC3(CC2)NCCN=C3NC2CCCC2)cc1`, the max activity was -14.4% [at 10 µM]. In the case of `Cc1ccc(-c2coc(-c3ccc(NC(=O)Nc4ccc(Cl)cc4)cc3)n2)cc1`, the max activity is reported as 13.9% [at 0.16 µM]. With `Cc1ccc(C)c(-c2coc(-c3ccc(NC(=O)Nc4ccc(C)c(F)c4)cc3)n2)c1` the max activity was 15%. `CCc1ccccc1Nc1ncnc2c1cnn2-c1ccc(OC)cc1` gave a max activity of 48.9%. Work on `Clc1ccc(-c2nc(N3CCN(c4ccccn4)CC3)c3ccccc3n2)cc1` yielded a max activity of -23.4% [at 1.35 µM]. For `COc1ccc(-c2nc(NCc3cccc(OC)c3)c3ccccc3n2)cc1`, the max activity was 17.2%. In the case of `CCc1ccccc1NC(=O)N1CCN(Cc2nc(-c3ccc(C)cc3)oc2C)CC1`, the max activity is reported as 29.1% [at 10 µM]. In the case of `COc1ccc(-c2nc3c(s2)CN(C(=O)Nc2ccc(Cl)cc2)CC3)cc1OC`, the max activity is reported as 10.2% [at 0.16 µM]. With `CCOC(=O)CSC1=Nc2ccccc2C2=NC(CC(=O)NC3CCCCC3)C(=O)N12` (stereo not drawn) the max activity was -18.7% [at 10 µM]. `O=C1CCc2cc(S(=O)(=O)N3CCC(Cc4ccccc4)CC3)cc3c2N1CCC3` showed a max activity of 11.4% [at 1.35 µM]. `O=C1CCc2cc(S(=O)(=O)N3CCCc4ccccc43)cc3c2N1CCC3` showed a max activity of -12% [at 0.35 µM]. With `O=C1CCc2cc(S(=O)(=O)NCCC(c3ccccc3)c3ccccc3)cc3c2N1CCC3` the max activity was 9.16%. Compound `O=C1CCc2cc(S(=O)(=O)NCc3cccs3)cc3c2N1CCC3` has a max activity of 24.5%. For `CC1Cc2ccccc2N1S(=O)(=O)c1cc2c3c(c1)CCC(=O)N3CCC2` (stereo not drawn), the max activity was -11.1% [at 0.35 µM]. `O=C1CCc2cc(S(=O)(=O)NCc3ccccc3Cl)cc3c2N1CCC3` gave a max activity of 22.6% [at 2.6 µM]. For `Cc1ccc(C2=NC3(CCN(CC(=O)Nc4c(C)cccc4C)CC3)NC2=O)cc1`, the max activity was 10.4% [at 0.16 µM]. Work on `COc1ccc2c(c1)NC1(CCN(C(=O)CCC3CCCC3)CC1)c1cccn1-2` yielded a max activity of 10.2% [at 0.16 µM]. `COc1ccc(C)cc1NC(=O)N1CCc2nc(-c3ccc(C)cc3)sc2C1` showed a max activity of -14.6% [at 0.16 µM]. Compound `CCOc1ccc(CCNc2nc(-c3ccc(OC)cc3)nc3ccccc23)cc1` has a max activity of -9.19% [at 0.35 µM]. For `CCc1cc2c(N3CCC(C(N)=O)(N4CCCCC4)CC3)ncnc2s1`, the max activity was -27.2%. In the case of `CCOC(=O)CCNC(=O)Nc1ccc(-c2nc(-c3ccccc3)co2)cc1`, the max activity is reported as -13.1% [at 1.35 µM]. In the case of `COC(=O)c1ccc(NC(=O)COc2nc(C)nc3ccccc23)cc1`, the max activity is reported as 16% [at 2.6 µM]. With `O=C(c1ccco1)N1CCN(c2nc(-c3ccc(Cl)cc3)nc3ccccc23)CC1` the max activity was 16.5% [at 0.35 µM]. `O=C(c1ccco1)N1CCC2(CC1)Nc1cc(F)ccc1-n1cccc12` gave a max activity of 7.86% [at 0.16 µM]. With `Cc1ccc2c(c1C)-n1cccc1C1(CCN(C(=O)c3ccc(Cl)cc3)CC1)N2` the max activity was -11.9% [at 0.16 µM].
